Screening results deposited in PubChem BioAssay by several laboratories.
Compounds with a hit are over-represented: about 4% of the library has one in this group of screens.
Rv3671c inh: inhibitors of M. tuberculosis serine protease Rv3671c; inhibition, % at 5.96 µM; P9WHR9; actives 0.048% (n = 320,000); in the data active means inhibition above about 38%;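 further: extracellular domain of Rv3671c used as enzyme; 0% = enzyme with DMSO and 100% = no enzyme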
Target sequence (P9WHR9 whole entry, looked up, the tested form may be a part): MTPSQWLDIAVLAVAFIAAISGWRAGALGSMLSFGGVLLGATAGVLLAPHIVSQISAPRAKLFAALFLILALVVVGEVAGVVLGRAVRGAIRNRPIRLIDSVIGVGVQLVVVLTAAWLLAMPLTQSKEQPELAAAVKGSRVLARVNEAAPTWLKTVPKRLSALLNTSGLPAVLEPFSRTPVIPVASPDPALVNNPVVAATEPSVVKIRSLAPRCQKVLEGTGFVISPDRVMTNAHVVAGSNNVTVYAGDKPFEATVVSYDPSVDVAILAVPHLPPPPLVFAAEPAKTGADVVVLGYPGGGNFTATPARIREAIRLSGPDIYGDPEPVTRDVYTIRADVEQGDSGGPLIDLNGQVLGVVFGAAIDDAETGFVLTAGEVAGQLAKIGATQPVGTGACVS
Mtb bLac sens: beta-lactam sensitization of Mtb H37Rv. actives 0.27% (n = 330,000). M. tuberculosis H37Rv growth with meropenem, percent inhibition. inhibition, % at 25 µM; call rule not given here;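 further: growth measured after seven days incubation then overnight dye step; 0% = bacteria only wells and 100% = bacteria with antibiotic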
FBA Mtb inh: Mtb fructose-bisphosphate aldolase inhibition; P9WQA3; purified M. tuberculosis FBA, fluorescence read-out; inhibition, % at 1 µM; actives 2.3% (n = 360,000); AID 588726; in the data active means inhibition above about 27%;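 further: 0% = vehicle and 100% = reference inhibitor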
Target sequence (P9WQA3 whole entry, looked up): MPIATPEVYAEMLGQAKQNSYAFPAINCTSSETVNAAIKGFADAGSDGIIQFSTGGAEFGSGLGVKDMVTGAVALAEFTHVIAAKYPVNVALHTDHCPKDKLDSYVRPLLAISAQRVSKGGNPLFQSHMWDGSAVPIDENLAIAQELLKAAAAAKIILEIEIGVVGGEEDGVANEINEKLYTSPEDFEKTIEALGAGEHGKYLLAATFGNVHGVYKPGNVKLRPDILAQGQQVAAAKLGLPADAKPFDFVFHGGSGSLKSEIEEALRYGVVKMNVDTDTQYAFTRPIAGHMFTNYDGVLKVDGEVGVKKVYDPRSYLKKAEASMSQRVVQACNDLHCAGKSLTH
UGM FP inh: inhibitors of M. tuberculosis UDP-galactopyranose mutase. purified UGM, fluorescence polarization probe displacement. actives 0.06% (n = 320,000). AID 504406. inhibition, % at 10 µM. P9WIQ1; in the data active means inhibition above about 10%, passing the limit was not always enough
RecA splice inh: inhibitors of M. tuberculosis RecA intein splicing; cell-free RecA intein splicing, fluorescence; inhibition, % (test concentration not listed); actives 0.75% (n = 290,000); in the data active means inhibition above about 30%;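 further: 0% = vehicle wells and 100% = reference inhibitor control wells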
GDH-TPI inh: GDH-TPI coupled enzyme inhibition counter-screen; GDH-TPI coupled enzyme counterscreen, NADH absorbance; inhibition, % at 4.8 µM; actives 1.2% (n = 360,000); AID 588335; in the data active means inhibition above about 30%;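 further: 0% = DMSO wells and 100% = wells lacking the enzyme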
* hit, by the source's call; nt = no result given; + = active, no number.

SMILES | Rv3671c inh | Mtb bLac sens | FBA Mtb inh | UGM FP inh | RecA splice inh | GDH-TPI inh
O=C(CSc1ccc2c(c1)OCCO2)NC(=O)NC1CCCC1 | 3.5 | 13.8 | 3.7 | -1.0 | -1.5 | 16.5
COc1ccc2c(c1)cc(C(=O)N/N=C/c1c(O)c(C(=O)O)cc3ccccc13)n2C | 18.8 | 1.1 | -1.8 | -3.3 | -15.7 | 31.9*
COc1ccc(CCNS(=O)(=O)c2c(N)n(C)c(=O)n(C)c2=O)cc1OC | 0.1 | -8.6 | 1.1 | 2.2 | -0.9 | 9.3
CCC1CCCCN1Cc1nc2ccccc2c(=O)n1CC(C)=O (centres undefined) | -0.8 | -2.3 | -1.7 | -2.6 | 1.1 | 18.8
CC(C)(C)C(=O)c1sc(Nc2ccccc2)nc1N | 9.0 | 14.5 | -3.5 | -1.5 | 5.3 | 39.8*
COc1c(C)cc(C(=O)C2CCCN(C(=O)/C=C/c3ccccn3)C2)cc1C (centres undefined) | -2.5 | 35.0 | 5.2 | 5.9 | 0.5 | 8.8
CCN(CC)c1ccc(C=Nc2ccccc2)c(O)c1 | -6.2 | 6.7 | -1.7 | -1.1 | -4.5 | 33.6*
COC(=O)c1sc(Nc2ccccc2)nc1C | -0.9 | 8.4 | 4.9 | -1.9 | 2.3 | 32.5*
CC[n+]1ccc(/C=C2\Sc3ccccc3N2CCCS(=O)(=O)[O-])c2ccccc21 | 3.5 | -1.2 | -2.6 | -2.3 | -1.6 | -6.3
O=C1OCCN1C(=O)[C@H]1[C@H](c2ccc(F)cc2)C(c2cccc(Cl)c2)=NN1c1ccccc1 | nt | nt | 26.4 | nt | nt | 4.5
CCCn1c(N2CCN(CC(=O)Nc3ccc4c(c3)OCCO4)CC2)nc2ccccc21 | 2.8 | -2.3 | 1.8 | 0.1 | 0.9 | 1.4
COC(=O)c1sc(NC(=O)c2ccc([N+](=O)[O-])o2)c(C#N)c1C | 7.0 | 99.3 | -3.6 | 4.4 | -3.3 | 32.5*
O=c1[nH]cccc1-c1nc2ccccc2n1Cc1cccc(Cl)c1 | -3.1 | -1.1 | 135.2* | -0.1 | -1.1 | 2.9
Cn1cc(/C=C(\NC(=O)c2ccccc2Cl)C(=O)NCCCN2CCOCC2)c2ccccc21 | -6.1 | -3.8 | 0.4 | 1.4 | 1.1 | 34.0*
CCN(CC)c1ccc(C=Nc2ccc(C)cc2)c(O)c1 | -1.3 | 56.1 | -2.0 | 0.4 | nt | 45.3*
CC1CN(Cc2c(O)ccc3c2oc(=O)c2ccccc23)CC(C)O1 (centres undefined) | 4.1 | -6.2 | 5.0 | 2.0 | -7.2 | 17.3
COC(=O)c1ccc(Oc2c(C(F)(F)F)oc3c(CN4CCN(C)CC4)c(O)ccc3c2=O)cc1 | 0.2 | -18.6 | -1.1 | -0.1 | -9.3 | 16.4
O=c1oc2ccccc2n1Cc1cccc(F)c1 | -2.6 | -10.3 | 0.5 | -0.1 | 1.2 | -0.7
Cc1ccc(C(CC(=O)c2ccco2)SCCO)cc1 (centres undefined) | -5.3 | 92.5 | 0.8 | 1.5 | 2.2 | 32.8*
CC(CC(=O)c1ccccc1)=NCCCN=C(C)CC(=O)c1ccccc1 | nt | nt | -1.7 | nt | nt | 60.2*
COc1cc(/C=N/NC(=O)c2ccc([N+](=O)[O-])cc2Cl)cc(Br)c1O | -9.7 | 7.8 | -4.8 | 1.2 | 1.0 | 42.1*
Cc1c2c(nc3ccccc13)CC(C)(C)CC2=O | -6.5 | 4.3 | 4.4 | 3.5 | 27.0 | 6.8
ONC(=NCc1ccccc1)c1ccccc1 | nt | nt | -1.4 | nt | nt | -7.8
Cc1ccc(NC(=S)Nc2ccccn2)cc1C | -5.2 | 5.9 | -2.5 | 4.3 | 1.4 | -0.8
C=CCc1c(O)c(CC)cc2c(C)cc(=O)oc12 | 4.0 | -0.2 | + | -0.3 | -100.1 | 10.6
SMILES | Rv3671c inh | Mtb bLac sens | FBA Mtb inh | UGM FP inh | RecA splice inh | GDH-TPI inh
CCn1c(SCC(=O)Nc2ccccc2)nnc1-c1cccs1 | 7.1 | -4.8 | 5.0 | 2.7 | -0.6 | 6.3
CCOC(=O)c1sc(C)c2c(=O)n(CC)nnc12 | -3.4 | -7.2 | 4.1 | 3.0 | 1.9 | 32.3*
O=C(CSc1ncnc2nc[nH]c12)Nc1ccc(Br)cc1Cl | -6.3 | -2.4 | 2.1 | 1.4 | -1.8 | 7.7
O=C(NCCCN1CCOCC1)c1onc(CSc2ccccn2)c1C(=O)NCCCN1CCOCC1 | 2.6 | -2.9 | -0.5 | -2.0 | -0.3 | -8.4
CCn1c2ccccc2c2cc(/C(C)=N/O)ccc21 | -3.0 | 5.2 | 4.0 | -1.5 | 7.1 | 2.0
Cc1cc(N2CCOCC2)nc2ccc(NC(=S)NCc3ccc4c(c3)OCO4)cc12 | 0.2 | -0.4 | 11.2 | 0.4 | 2.5 | 0.8
Nc1ccc(-c2nc3cc([N+](=O)[O-])ccc3o2)cc1 | -6.0 | 1.2 | 0.4 | 2.4 | 1.2 | 41.6*
Cc1cc(=O)oc2ccc(OCc3ccccc3)cc12 | -2.4 | 0.8 | 6.7 | 3.3 | -0.9 | 14.4
Cc1cccn2c(=O)c3cc(C(=O)NC4CCCCC4C)n(C)c3nc12 (centres undefined) | 5.2 | -1.1 | 13.3 | 2.3 | -12.6 | 0.4
O=C(Oc1cccc(N2C(=O)CCC2=O)c1)C1CC(=O)N(c2ccc(F)cc2)C1 (centres undefined) | 0.4 | 5.9 | 2.1 | -3.7 | 10.7 | -11.1
Cc1ccn2c(C(=O)N/N=C\c3ccccc3[N+](=O)[O-])c(C)nc2c1 | -4.6 | -1.0 | 8.8 | -3.5 | -1.1 | 44.4*
CCN(CC)S(=O)(=O)c1ccc(C)c(NC(=O)CN2C(=O)NC3(CCCC3)C2=O)c1 | -5.0 | -2.7 | 1.9 | 1.9 | -1.6 | -3.3
O=C(O)c1ccc(-c2nc3ccccc3[nH]2)cc1 | -8.3 | 1.4 | + | 0.6 | 12.4 | 5.0
CCC(=C(c1ccc(OC)cc1)c1ccc(OC)cc1)c1cn(CC(O)CN(CCO)CCO)c2ccccc12 (centres undefined) | 6.6 | 97.9 | -3.9 | -1.3 | 23.3 | -2.5
COc1ccc(C2C=C(c3ccccc3)Nc3ncnn32)cc1 (centres undefined) | 8.1 | 24.2 | 117.5* | 1.4 | -61.6 | 13.6
CCOC(=O)c1[nH]c2cc3c(cc2c1NC(=O)CN1CCN(CCO)CC1)OCO3 | 9.7 | 3.2 | 129.8* | -0.4 | -4.0 | 46.2*
O=C(NCc1cccnc1)c1cnc2sccn2c1=O | 0.2 | -2.7 | 21.2 | -5.6 | 3.3 | 41.3*
CCCCN(C)CCNC(=O)c1cc2cc3ccc(OC)cc3nc2o1 | -3.4 | 5.7 | + | -1.2 | -3.9 | 24.3
CN(C)/C=C/C(=O)c1ccc(N2CCN(c3ncc(C(F)(F)F)cc3Cl)CC2)cc1 | -1.6 | 82.5 | 1.7 | 1.2 | 5.7 | 40.2*
CCn1c(SCC(=O)c2ccc(NS(=O)(=O)c3ccccc3)cc2)nnc1-c1cccs1 | -7.3 | 1.7 | 7.6 | -1.9 | 9.2 | 34.4*
CC1CCCCC1NC(=O)Cn1[nH]c(=O)c2ccccc2c1=O (centres undefined) | -0.8 | -2.8 | 10.3 | 0.2 | -3.4 | 2.5
CCOc1ccccc1Oc1c(C)oc2c(CN3CCN(C)CC3)c(O)ccc2c1=O | 3.6 | -5.0 | 138.5* | -2.4 | nt | 42.1*
Oc1ccc(C=NN=Cc2ccco2)c(O)c1 | nt | nt | -3.3 | nt | nt | 40.5*
COc1ccc(Nc2nc(NCc3cccs3)nc3ccsc23)cc1OC | nt | nt | 0.1 | nt | nt | 10.2
O=C(c1c[nH]c2ccc(S(=O)(=O)N3CCC4(CC3)OCCO4)cc2c1=O)N1CCOCC1 | nt | nt | 23.5 | nt | -1.1 | 5.1
